Laboratory results reported in PubChem BioAssay AID1159580 (chemical genetic matrix, 2015).
Among all 5,500 compounds or so, about 2,000 (36%) were called active. Inconclusive results (about 18%) are left out. No stated cut-off is given here; in the data, active means normalized growth mostly below about 0.91 (no sharp cut-off); inconclusive means no clear call, values can overlap the other calls; inactive means mostly above about 0.92. The list shows a part of the results.

Assay: chemical genetic growth profiling, strain panel (AID 1159580);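 further: tested at 20 µM; growth read once vehicle control cultures reached saturation at 30 °C; 1 = growth at the plate median or of vehicle wells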
Conditions: growth OD

Measured: normalized growth

N#CCCN1C(=O)C2(OCCO2)c2ccccc21
inactive: S. cerevisiae deletion strains, locus YAL013W, strain DEP1, stronger effect = lower value 1.01 | S. cerevisiae deletion strains, locus YBR229C, strain ROT2, stronger effect = lower value 1.01 | S. cerevisiae deletion strains, locus YCL061C, strain MRC1, stronger effect = lower value 1 | S. cerevisiae deletion strains, locus YDL101C, strain DUN1, stronger effect = lower value 0.976 | S. cerevisiae deletion strains, locus YDR150W, strain NUM1, stronger effect = lower value 0.977 | S. cerevisiae deletion strains, locus YEL061C, strain CIN8, stronger effect = lower value 0.997 | S. cerevisiae deletion strains, locus YGR078C, strain PAC10, stronger effect = lower value 1 | S. cerevisiae deletion strains, locus YHR030C, strain SLT2, stronger effect = lower value 1 | S. cerevisiae deletion strains, locus YHR087W, strain rtc3, stronger effect = lower value 0.991 | S. cerevisiae deletion strains, locus YJL187C, strain SWE1, stronger effect = lower value 1 | S. cerevisiae deletion strains, locus YJR043C, strain POL32, stronger effect = lower value 1 | S. cerevisiae deletion strains, locus YJR075W, strain HOC1, stronger effect = lower value 1 | S. cerevisiae deletion strains, locus YLR039C, strain RIC1, stronger effect = lower value 1.02 | S. cerevisiae deletion strains, locus YLR058C, strain SHM2 (second series), stronger effect = lower value 1 | S. cerevisiae deletion strains, locus YLR085C, strain ARP6, stronger effect = lower value 1.02 | S. cerevisiae deletion strains, locus YLR262C, strain YPT6, stronger effect = lower value 1.02 | S. cerevisiae deletion strains, locus YML094W, strain GIM5, stronger effect = lower value 0.986 | S. cerevisiae deletion strains, locus YMR219W, strain ESC1, stronger effect = lower value 1.01 | S. cerevisiae deletion strains, locus YMR263W, strain SAP30, stronger effect = lower value 1.05 | S. cerevisiae deletion strains, locus YMR307W, strain GAS1, stronger effect = lower value 1.05 | S. cerevisiae deletion strains, locus YNL153C, strain GIM3, stronger effect = lower value 1.02 | S. cerevisiae deletion strains, locus YNL298W, strain CLA4 (second series), stronger effect = lower value 1 | S. cerevisiae deletion strains, locus YNL322C, strain KRE1, stronger effect = lower value 0.997 | S. cerevisiae deletion strains, locus YNR030W, strain Alg12, stronger effect = lower value 1 | S. cerevisiae deletion strains, locus YOL006C, strain TOP1, stronger effect = lower value 1.02 | S. cerevisiae deletion strains, locus YPL055C, strain LGE1, stronger effect = lower value 1.02 | S. cerevisiae deletion strains, locus YPL241C, strain CIN2, stronger effect = lower value 1.01 | S. cerevisiae deletion strains, locus YPR135W, strain CTF4, stronger effect = lower value 1.09 | S. cerevisiae strains, strain wild type, stronger effect = lower value 1.02
